Laboratory results: the supplement of paper PMC12282887
± gives the standard deviation of the averaged measurements.

Test system: E. coli BW25113 marRABp lux reporter
Test: promoter activity interaction Z-score (Lux/OD deviation from empty-vector control); higher = stronger promoter induction by the compound
Procedure: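 E. coli BW25113 (wild type or ΔmarA/ΔsoxS/Δrob) carrying pTU175 luxCDABE promoter reporters was grown in LB in 384-well plates at 37°C with each of 94 compounds at 4 two-fold concentrations, in biological duplicates. Luminescence and OD600 were read every 30 min for 12 h and integrated as AUC over 8 h (0-8 h WT, 1-9 h mutants). Lux AUC was divided by OD AUC; the interaction score is the residual of a Huber robust fit of each promoter against the empty-vector control, then Z-transformed per promoter.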

Structure (SMILES) | promoter activity interaction Z-score (0.038 µg/ml, genetic background: wild type) | promoter activity interaction Z-score (0.038 µg/ml, genetic background: ΔmarA) | promoter activity interaction Z-score (0.038 µg/ml, genetic background: Δrob) | promoter activity interaction Z-score (0.038 µg/ml, genetic background: ΔsoxS) | promoter activity interaction Z-score (0.076 µg/ml, genetic background: wild type) | promoter activity interaction Z-score (0.076 µg/ml, genetic background: ΔmarA) | promoter activity interaction Z-score (0.076 µg/ml, genetic background: Δrob) | promoter activity interaction Z-score (0.076 µg/ml, genetic background: ΔsoxS) | promoter activity interaction Z-score (0.15 µg/ml, genetic background: wild type) | promoter activity interaction Z-score (0.15 µg/ml, genetic background: ΔmarA) | promoter activity interaction Z-score (0.15 µg/ml, genetic background: Δrob) | promoter activity interaction Z-score (0.15 µg/ml, genetic background: ΔsoxS) | promoter activity interaction Z-score (0.3 µg/ml, genetic background: wild type) | promoter activity interaction Z-score (18 µg/ml, genetic background: wild type) | promoter activity interaction Z-score (18 µg/ml, genetic background: ΔmarA) | promoter activity interaction Z-score (18 µg/ml, genetic background: Δrob) | promoter activity interaction Z-score (18 µg/ml, genetic background: ΔsoxS) | promoter activity interaction Z-score (36.1 µg/ml, genetic background: wild type) | promoter activity interaction Z-score (36.1 µg/ml, genetic background: ΔmarA) | promoter activity interaction Z-score (36.1 µg/ml, genetic background: Δrob) | promoter activity interaction Z-score (36.1 µg/ml, genetic background: ΔsoxS) | promoter activity interaction Z-score (72.1 µg/ml, genetic background: wild type) | promoter activity interaction Z-score (72.1 µg/ml, genetic background: ΔmarA) | promoter activity interaction Z-score (72.1 µg/ml, genetic background: Δrob) | promoter activity interaction Z-score (72.1 µg/ml, genetic background: ΔsoxS) | promoter activity interaction Z-score (144.2 µg/ml, genetic background: wild type) | promoter activity interaction Z-score (144.2 µg/ml, genetic background: ΔmarA) | promoter activity interaction Z-score (144.2 µg/ml, genetic background: Δrob) | promoter activity interaction Z-score (144.2 µg/ml, genetic background: ΔsoxS)
Cc1c(N)nc([C@H](CC(N)=O)NC[C@H](N)C(N)=O)nc1C(=O)N[C@H](C(=O)N[C@H](C)[C@@H](O)[C@H](C)C(=O)N[C@H](C(=O)NCCc1nc(-c2nc(C(=O)NCCC[S+](C)C)cs2)cs1)[C@@H](C)O)[C@@H](OC1OC(CO)C(O)C(O)C1OC1OC(CO)C(O)C(OC(N)=O)C1O)c1cnc[nH]1 (some centres undefined) [Bleomycin] | -0.417 ± 0.23 | -0.0394 ± 0.031 | -0.132 ± 0.16 | 0.0622 ± 0.095 | 0.0986 ± 0.2 | 0.278 ± 0.39 | 0.331 ± 0.28 | 0.321 ± 0.053 | 0.24 ± 0.21 | 0.245 ± 0.13 | 0.652 ± 0.46 | 0.457 ± 0.048 | 2.68 ± 0.29 |  |  |  |  |  |  |  |  |  |  |  |  |  |  |  | 
C[C@]12CC[C@H]3[C@@H](CCC4=CC(=O)CC[C@@]43C)[C@@H]1CC[C@@H]2O [Testosterone] |  |  |  |  |  |  |  |  |  |  |  |  |  | -0.549 ± 0.28 | -0.238 ± 0.15 | -0.5774 ± 0.0046 | -0.238 ± 0.058 | -0.712 ± 0.027 | -0.0596 ± 0.21 | -0.24 ± 0.17 | -0.368 ± 0.14 | -0.654 ± 0.22 | -0.0306 ± 0.33 | -0.303 ± 0.014 | -0.398 ± 0.14 | -0.399 ± 0.038 | -0.0772 ± 0.21 | -0.448 ± 0.17 | -0.258 ± 0.0049
